Results on 40 compounds are retold here after PubChem BioAssay (EPA / NIEHS).

Structures are written as SMILES. The source made the active and inactive calls. The calls were made as follows: active = hit-call score of the fitted dose curve at least 0.9, where 1 is the maximum; inactive = score below 0.9.

A short description of this test: ATG_M_06_CIS: Attagene CIS-FACTORIAL HepG2 Assay for M06 Transcription Factor (Internal Marker) (AID 2282950). The following applies: HepG2 Attagene CIS-FACTORIAL M06 internal marker reporter; actives raise or lower the signal. The protocol:
ATG_CIS is a cell-based, multiplexed-readout assay that uses HepG2, a human liver cell line, with measurements taken at 24 hours after chemical dosing in a 24-well plate.ATG_M_06_CIS is one of 52 assay component(s) measured or calculated from the ATG_CIS assay. It is designed to make measurements of mRNA induction, a form of inducible reporter, as detected with fluorescence intensity signals by Reverse transcription polymerase chain reaction (RT-PCR) and Capillary electrophoresis technology.Data from the assay component ATG_M_06_CIS was analyzed into 1 assay endpoint. This assay endpoint, ATG_M_06_CIS, was analyzed with bidirectional fitting relative to DMSO as the negative control and baseline of activity. Using a type of inducible reporter, measures of mRNA for gain or loss-of-signal activity can be used to understand the background control at the transcription factor-level as they relate to the gene . Furthermore, this assay endpoint can be referred to as a secondary readout, because this assay has produced multiple assay endpoints where this one serves a background control function. To generalize the intended target to other relatable targets, this assay endpoint is annotated to the background measurement intended target family, where the subfamily is internal marker.
Human liver HepG2 cells are transiently transfected with multiple reporter transcription units (MRTUs) in 6-well plates using FuGene 6 reagent (Roche; 3 ml FuGene/1 mg DNA). The MRTU constructs are regulated by a cis-regulating element (promoter). […] A major difference between the CIS and TRANS system is that in CIS activities of endogenous TFs are measured, whereas the TRANS assay evaluates changes in activities of exogenous, chimeric NR-Gal4 proteins. […] At the end of 24 hour incubation, total RNA was isolated using TriZol reagent (Invitrogen). The isolated RNA is then reverse-transcribed using oligo(dT) primer and Mo-MLV reverse transcriptase (Invitrogen) with DNAse I (Ambion) treatment for 30 min. The one-tenth of the produced cDNA was amplified by PCR using Taq DNA polymerase (Invitrogen) and two reporter sequence-specific primers. The PCR products were fluorescently labeled by primer extension with 6-arboxyfluorescein (6-FAM) 5'-labeled reporter sequence-specific primer (2 min at 95 C, 20 s at 68 C and 10 min at 72 C) and these products were digested with 5U of HpaI (New England Biolabs) for 2h at 37 C. The fragments were purified using Qiaquick PCR columns (Qiagen), analyzed on an ABI 3130xL genetic analyzer (Applied Biosystems) with peak positions identified by using a set of X-rhodamine (ROX)-labeled MapMarker1000 molecular weight standards (BioVentures). The raw capillary electrophoresis data was processed using Attagraph software (Attagene).
For the compound `CO[Si](C)(C)OC`, the outcome was inactive. The entry for `CC(=O)OCc1ccccc1` is “inactive”; for `CC(=O)OCCc1ccccc1` it is “inactive”. The result for `CCCCNS(=O)(=O)c1ccccc1` reads “inactive”; that for `COC(=O)C=Cc1ccccc1`, “inactive”; that for `CCCCCCCCCCCC(=O)OCC`, “inactive”. The result for `CC(C)[N+](C)(CCOC(=O)C1c2ccccc2Oc2ccccc21)C(C)C` reads “inactive”.

Consider `CC1=C(O)C(=O)C(C)O1` (stereo not given), for which the call was inactive.

Consider `C=CCNCC=C`, for which the call was inactive.

For `CCCCCCOC(=O)CCCCC(=O)OCCCCCC`, the outcome was inactive. In the case of `Cc1cc(=O)[nH]c(=O)[nH]1`, the result was inactive. The result for `O=C(Cl)c1ccc(C(=O)Cl)cc1` reads “inactive”; that for `COCC(=O)O`, “inactive”; that for `CC(C)(C)C1CCC(=O)CC1`, “inactive”. The result for `C=CC(=O)OCCCCCCCC(C)C` reads “inactive”; that for `CCOC(=O)C1=NN(c2ccc(Cl)cc2Cl)C(C)(C(=O)OCC)C1` (stereo not given), “inactive”. The entry for `C1CCSC1` is “inactive”. Regarding `CC(C)c1ccc(O)c(C(C)C)c1`, the outcome was inactive.

Turning to `CC(=O)OC1CCCCC1C(C)(C)C` (stereo not given), the outcome was inactive. The result for `c1ccc2cnccc2c1` reads “inactive”. The entry for `Nc1ccc(Cl)c(N)c1` is “inactive”. The entry for `C=C(C)C1CC=C(C)CC1` (stereo not given) is “inactive”; for `CCc1cccc(CC)c1` it is “inactive”; for `CCCCCCCCCCCC(C)=O` it is “inactive”. Turning to `CC(C)COC(=O)CC(C(=O)OCC(C)C)S(=O)(=O)O` (stereo not given), the compound was classed as inactive.

Consider `C=CCOC(=O)c1ccc(C(=O)OCC=C)c(C(=O)OCC=C)c1`, for which the compound was called inactive. Consider `CCN1CCCC1=O`, for which the call was inactive. The entry for `O=C1c2ccccc2C(=O)c2cc(S(=O)(=O)O)ccc21` is “inactive”; for `N=C1C=CC(=C(c2ccc(N)cc2)c2ccc(N)cc2)C=C1` it is “inactive”. For the compound `CCCCC(CC)COS(=O)(=O)O` (stereo not given), the compound was classed as inactive.

For `CCC(=O)C1CC(C(C)C)CC=C1C` (stereo not given), the compound was called inactive. `C=CCCCCCCCCOC(C)=O`: the call was inactive.

`O=C1CCCCCCCCCCCN1`: the compound was classed as inactive. The entry for `CCCCOC(=O)CCC(C)=O` is “inactive”; for `C=C(C)C(=O)OCCCCCCCCCCCC` it is “inactive”; for `CCOC(=O)/C=C\C(=O)OCC` it is “inactive”.

As for `COc1ccc(C(=O)c2ccccc2)c(O)c1`, the result was inactive.

In the case of `Cc1ccccc1CCO`, the compound was called inactive. The entry for `Nc1ccc(C(=O)OCCCOC(=O)c2ccc(N)cc2)cc1` is “inactive”; for `CC1(C)CCC[C@]2(C)[C@H]3CC(=O)O[C@]3(C)CC[C@@H]12` it is “inactive”.
